In PubChem BioAssay (NCI):
Compounds without any hit were thinned out: in the full panel of roughly 83,000, 20% have a hit.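 Interpretation: 100, growth as untreated; towards 0, rising growth inhibition; 0, no net growth; 0 to -100, cell death. Compounds scoring below 10 were considered active.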 A number with no mark means an inactive call. Active and inactive are the calls of the source.

These compounds were tested on MDA-MB-468 breast (assay: NCI-60 one-dose screen, 48 h (100 = growth as untreated, 0 = no growth, -100 = all killed)). Conditions: 10 µM unless noted.

Structure (SMILES) | growth
C=CCN1C(=O)/C(=C\c2ccc3c(c2)CCC3)SC1=S | 116%
Cc1ccc(C(=NN=C(N)N)c2ccc(C)cc2)cc1 | -42.5% (active)
CCCC(CC)(C(=O)Nc1ccc2nc(C)cc(N)c2c1)C(=O)Nc1ccc2nc(C)cc(N)c2c1 | 87%
O=c1c2ccccc2[nH]n1Cc1ccc2c(c1)OCO2 | 94.5%
NC1(CO)COC(c2ccccc2)OC1 (stereo not given) | 99.7%
